This is an account of results in PubChem BioAssay (NCI).

The panel holds about 83,000 compounds, 20% with a hit somewhere; the sample as a whole holds those more often.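 The test compound was applied at a single concentration to cells in 96-well plates for 48 hours, and percent growth was recorded.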 A number with no mark means an inactive call. Calls of active or inactive are those of the source. The calls were made as follows: active = growth percent below 10; inactive = the rest.

Some test systems named below: HCT-15 colon; HT29 colon; SNB-75 CNS; SNB-19 CNS; U251 CNS; PC-3 prostate; SK-MEL-5 melanoma; UACC-62 melanoma; LOX IMVI melanoma; SK-MEL-28 melanoma; SK-MEL-2 melanoma; EKVX NSCLC; SN12C renal; UO-31 renal; TK-10 renal; CAKI-1 renal; A498 renal; CCRF-CEM leukemia; MOLT-4 leukemia; ACHN renal.
Holding throughout (assay): NCI-60 one-dose screen, 48 h (100 = growth as untreated, 0 = no growth, -100 = all killed)
Holding throughout (conditions): 10 µM unless noted

Regarding `CCCCSCC(=O)c1ccccc1`, the growth with HCT-15 colon is 104%; with HT29 colon it was 92.2%; in the assay on SNB-75 CNS it was 82.3%; with SNB-19 CNS, 98.1%; in the assay on U251 CNS, 97.3%; in the assay with PC-3 prostate it was 81.5%. Moreover, the growth is 102% in the assay on SK-MEL-5 melanoma; 102% in the assay with UACC-62 melanoma; 101% in the assay on LOX IMVI melanoma; 108% in the assay with SK-MEL-28 melanoma; 85.2% with SK-MEL-2 melanoma; 99% in the assay with EKVX NSCLC. Besides, the growth with SN12C renal is 103%; with UO-31 renal, 85%; in the assay on TK-10 renal, 86.1%; with CAKI-1 renal, 94.4%; in the assay with A498 renal, 106%; in the assay with CCRF-CEM leukemia, 91.9%. For the same compound, the growth in the assay with MOLT-4 leukemia was 92.9%.

In the case of `CC(C)c1ccc(NC(=O)Nc2ccc(NC(=O)c3ccccc3N)cc2)cc1`, the growth was 50.7% in the assay with HCT-15 colon; 26.5% with HT29 colon; 26.3% in the assay on SNB-75 CNS; 55.5% with SNB-19 CNS; 35.6% in the assay with U251 CNS; 47.6% with PC-3 prostate. The growth is 24.3% in the assay with SK-MEL-5 melanoma; 3% (active) in the assay with UACC-62 melanoma; 20.9% with LOX IMVI melanoma; 39.9% with SK-MEL-28 melanoma; 45.3% in the assay with SK-MEL-2 melanoma; 48.2% in the assay with EKVX NSCLC. Further, the growth with SN12C renal is 91.6%; in the assay with UO-31 renal, 20.5%; in the assay on TK-10 renal, 65.5%; with ACHN renal it was 29.6%; in the assay on CAKI-1 renal, 70.7%; in the assay with A498 renal it was 49.6%. The growth in the assay with CCRF-CEM leukemia was 29%; with MOLT-4 leukemia it was 19.2%.

As for `N#Cc1nc(-c2ccc(F)cc2)oc1S(=O)(=O)N1CCN(c2ccc(F)cc2)CC1`, the growth with HCT-15 colon is 14%; in the assay with HT29 colon it was 65.9%; in the assay on SNB-75 CNS, 87.6%; with SNB-19 CNS, 96.9%; with U251 CNS, 86.7%; in the assay on PC-3 prostate, 92%. Besides, the growth was 93.1% with SK-MEL-5 melanoma; 90.6% with UACC-62 melanoma; 10.3% in the assay on LOX IMVI melanoma; 104% with SK-MEL-28 melanoma; 90.9% in the assay on SK-MEL-2 melanoma; 113% in the assay on EKVX NSCLC. Further, the growth in the assay on SN12C renal was 85%; in the assay with UO-31 renal, 81.2%; with TK-10 renal it was 86%; with ACHN renal, 77.5%; with CAKI-1 renal, 100%; in the assay on A498 renal, 113%. Besides, the growth in the assay on CCRF-CEM leukemia was 4.6% (active); in the assay on MOLT-4 leukemia, 1.8% (active).

As to `NC(CSC(c1ccccc1)(c1ccccc1)c1ccc2c(c1)OCO2)C(=O)O` (centres undefined), the growth in the assay on HCT-15 colon was 25.4%; in the assay with HT29 colon it was -5.15% (active); in the assay with SNB-75 CNS it was 30.8%; with SNB-19 CNS it was 37.7%; with U251 CNS, -7.2% (active); in the assay on PC-3 prostate, 18.7%. For the same compound, the growth with SK-MEL-5 melanoma was 8.31% (active); with UACC-62 melanoma, 25.4%; in the assay with LOX IMVI melanoma it was 28.5%; in the assay with SK-MEL-28 melanoma, 47.4%; in the assay with SK-MEL-2 melanoma it was -14.6% (active); in the assay on EKVX NSCLC, 43.4%. Also, the growth in the assay with SN12C renal is 36.7%; in the assay on UO-31 renal, 53%; in the assay on TK-10 renal it was 69.8%; with ACHN renal it was 53%; in the assay on CAKI-1 renal, 37%; with A498 renal, 34.3%. Besides, the growth in the assay on CCRF-CEM leukemia was -6.86% (active); with MOLT-4 leukemia, 7.18% (active).

`CCCCCCCCCCCCCCCCCCOc1ccccc1CC(=O)OCC[N+]1(C)CCOCC1`: the growth in the assay on HCT-15 colon was 90%; with HT29 colon it was 47.9%; in the assay on SNB-75 CNS, 19.7%; in the assay with SNB-19 CNS it was 54.4%; in the assay on U251 CNS it was 30.1%; in the assay with PC-3 prostate it was 41.1%. For the same compound, the growth in the assay on SK-MEL-5 melanoma was 79.8%; with UACC-62 melanoma, 60.8%; in the assay on LOX IMVI melanoma, 55.9%; in the assay on SK-MEL-28 melanoma, 85.7%; in the assay with SK-MEL-2 melanoma it was 91.5%; in the assay on EKVX NSCLC, 86.7%. In addition, the growth in the assay on SN12C renal is 31.4%; in the assay on UO-31 renal, 67.9%; with TK-10 renal, 43.5%; in the assay with ACHN renal, 89.6%; in the assay with CAKI-1 renal it was 49.1%; with A498 renal it was 64.1%. Also, the growth is 30.1% with CCRF-CEM leukemia and 46.9% in the assay on MOLT-4 leukemia.

Turning to `O=C(Cn1nnc2ccccc21)N/N=C/c1ccccc1F`, the growth with HCT-15 colon was 106%; in the assay with HT29 colon, 99.5%; with SNB-75 CNS, 95.2%; in the assay with SNB-19 CNS it was 103%; with U251 CNS it was 97.1%; in the assay with PC-3 prostate, 96%. Besides, the growth in the assay with SK-MEL-5 melanoma is 102%; in the assay with UACC-62 melanoma, 88.5%; in the assay with LOX IMVI melanoma, 101%; with SK-MEL-28 melanoma, 108%; in the assay on SK-MEL-2 melanoma, 102%; in the assay on EKVX NSCLC, 106%. The growth in the assay with SN12C renal was 83.9%; in the assay on UO-31 renal, 87%; in the assay with TK-10 renal, 107%; in the assay on ACHN renal it was 106%; in the assay on CAKI-1 renal it was 97.9%; in the assay on A498 renal, 85.5%. Besides, the growth in the assay on CCRF-CEM leukemia was 103%; with MOLT-4 leukemia it was 104%.

As to `CCN1C(=O)N(CC)C2C1NN=c1s/c(=C3\C(=O)N(CCc4ccccc4)c4ccccc43)c(=O)n12` (centres undefined), the growth in the assay on HCT-15 colon was 10.7%; in the assay on HT29 colon it was 0.473% (active); in the assay on SNB-75 CNS, -4.86% (active); in the assay with SNB-19 CNS it was 23.3%; in the assay on U251 CNS, 14.5%; in the assay with PC-3 prostate, 20.5%. Moreover, the growth is 7.69% (active) with SK-MEL-5 melanoma; 28.1% with UACC-62 melanoma; 10.9% in the assay with LOX IMVI melanoma; 43.6% in the assay on SK-MEL-28 melanoma; 54.7% with SK-MEL-2 melanoma; 43.6% with EKVX NSCLC. Also, the growth in the assay with SN12C renal was 17.8%; in the assay on UO-31 renal, 45.4%; in the assay on TK-10 renal it was 64.1%; in the assay with ACHN renal, 25.5%; in the assay with CAKI-1 renal, 27.7%; with A498 renal, -3.18% (active). Further, the figures for the growth with CCRF-CEM leukemia and with MOLT-4 leukemia were 5.65% (active) and 10.3%, respectively.

`CC1=C(C(=O)n2c3ccccc3c3ccccc32)C(c2cccc([N+](=O)[O-])c2)C(C(=O)n2c3ccccc3c3ccccc32)=C(C)N1`: the growth in the assay on HCT-15 colon is 81.9%; with HT29 colon, 104%; with SNB-75 CNS it was 82.9%; in the assay on SNB-19 CNS, 95.6%; with U251 CNS it was 89.5%; in the assay on PC-3 prostate it was 80.7%. Also, the growth with SK-MEL-5 melanoma was 93.7%; with UACC-62 melanoma, 87.6%; in the assay with LOX IMVI melanoma, 87.1%; with SK-MEL-28 melanoma it was 103%; in the assay on SK-MEL-2 melanoma, 102%; in the assay with EKVX NSCLC it was 102%. The growth was 99.9% in the assay on SN12C renal; 71.4% in the assay on UO-31 renal; 104% with TK-10 renal; 93.4% in the assay with ACHN renal; 77.5% with CAKI-1 renal; 93.1% in the assay with A498 renal. In addition, the growth is 88.7% with CCRF-CEM leukemia and 83.1% in the assay with MOLT-4 leukemia.
